Binding signal data for 103 sequences are collected here from PMC10668032, “Altered binding affinity of SIX1-Q177R correlates with enhanced WNT5A and WNT pathway effector expression in Wilms tumor”.

The full ranking holds about 33,000 sequences; the median of “e-score” is about -0.053, and the highest 2% start at about 0.38. For the sample, the highest values were picked, then their nearest neighbours and some sequences at random.

In this assay the target is T1, SIX1 homeodomain (reference allele) (human, UniProt Q15475 108-198).
T1 sequence: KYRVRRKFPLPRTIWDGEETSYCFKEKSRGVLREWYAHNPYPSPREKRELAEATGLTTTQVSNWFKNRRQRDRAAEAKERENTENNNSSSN
Put plainly: universal protein binding microarray; Universal all-10-mer PBM (8x60K, AMADID 030236), 300 nM GST-tagged protein, Alexa Fluor 488 anti-GST; buffer, salt, pH and temperature not stated (as in Berger); high values mean tight binding. As to conditions: protein: ivt; tags: N-terminal GST; dsDNA, one strand shown. In outline: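 Binding of GST-tagged homeodomains is given as 8-mer E-scores from the Universal PBM Analysis Suite. The proteins were produced by in vitro transcription/translation, quantified by anti-GST western blot against a recombinant GST standard curve, and applied in duplicate at 300 nM final concentration to universal 'all 10-mer' protein binding microarrays (8×60K format).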
Turning to AAGGGTAA, the binding signal was 0.173 ± 0.0225 E-score.

With GGTCGATA, the binding signal amounted to 0.271 ± 0.00805 E-score.

Consider ATATCACG, for which the binding signal came out at 0.456 ± 0.0263 E-score.

For CGTATCAA, the binding signal worked out at 0.466 ± 0.026 E-score.

For ACAACACC, the binding signal came to 0.23 ± 0.0178 E-score.

In the case of CGTGACAC, the binding signal stood at 0.2472 ± 0.00208 E-score.

Regarding CATGGATC, the binding signal stood at 0.307 ± 0.0322 E-score.

Regarding ATCCCTCG, the binding signal was 0.337 ± 0.0323 E-score.

Consider CCGGATTC, for which the binding signal amounted to 0.249 ± 0.0385 E-score.

Turning to GATAGCAA, the binding signal is 0.202 ± 0.0434 E-score.

For AAGATCCT, the binding signal is 0.326 ± 0.0346 E-score.

For the sequence GATCGTGA, the binding signal amounted to 0.229 ± 0.0511 E-score.

Take CGTAACAC: the binding signal came to 0.205 ± 0.0442 E-score.

On to AATTGATC, for which the binding signal was determined as 0.291 ± 0.0151 E-score.

For GCCCGATA, the binding signal amounted to 0.33 ± 0.0332 E-score.

In the case of AATGATCG, the binding signal was 0.152 ± 0.117 E-score.

Consider CTTGATAC, for which the binding signal is 0.442 ± 0.0251 E-score.

Regarding AGGGTATA, the binding signal is 0.407 ± 0.0114 E-score.

Consider ATGCGGTA, for which the binding signal is 0.265 ± 0.0333 E-score.

In the case of ATATGCAG, the binding signal came to 0.222 ± 0.0653 E-score.

For the sequence AGATACTG, the binding signal came to 0.34203 ± 0.000156 E-score.

For CCCGGATC, the binding signal is 0.45 ± 0.0283 E-score.

For the sequence ACCCGGAG, the binding signal is 0.194 ± 0.0529 E-score.

Consider GATCCATC, for which the binding signal amounted to 0.364 ± 0.0371 E-score.

For the sequence TATCAACA, the binding signal turned out to be 0.399 ± 0.0298 E-score.

For CCCGGAGA, the binding signal is 0.169 ± 0.0421 E-score.

Regarding AGCTGATA, the binding signal was found to be 0.357 ± 0.0301 E-score.

Consider GTATATCA, for which the binding signal came to 0.429 ± 0.0166 E-score.

Regarding TGTATACA, the binding signal came to 0.3188 ± 0.000346 E-score.

Regarding AACATATC, the binding signal stood at 0.378 ± 0.0821 E-score.

TACACCTA: the binding signal was 0.304 ± 0.0311 E-score.

In the case of TATCGAAA, the binding signal came out at 0.345 ± 0.0543 E-score.

For CGAGACAC, the binding signal was 0.176 ± 0.0324 E-score.

In the case of CCATGATA, the binding signal is 0.376 ± 0.00711 E-score.

Consider ACATCCGG, for which the binding signal worked out at 0.174 ± 0.064 E-score.

For CAGGATTA, the binding signal was found to be 0.213 ± 0.0434 E-score.

Consider ATCGTCAC, for which the binding signal is 0.279 ± 0.00711 E-score.

For CCGGTGTA, the binding signal amounted to 0.332 ± 0.0356 E-score.

In the case of CATACCAG, the binding signal is 0.171 ± 0.0153 E-score.

For ATCTCGAG, the binding signal was 0.215 ± 0.0177 E-score.

Take GTATCAGA: the binding signal is 0.466 ± 0.0136 E-score.

In the case of ATACACAA, the binding signal came out at 0.232 ± 0.0214 E-score.

AATCGGGG: the binding signal was 0.181 ± 0.117 E-score.

On to CCCCGCCA, for which the binding signal is 0.161 ± 0.0538 E-score.

With CCCTGATA, the binding signal stood at 0.36 ± 0.00422 E-score.

As for CGACAGAA, the binding signal was 0.153 ± 0.115 E-score.

TACTCGGA: the binding signal worked out at 0.162 ± 0.0415 E-score.

ACCCCGTA: the binding signal stood at 0.209 ± 0.0622 E-score.

For ATCTGGCC, the binding signal came to 0.181 ± 0.0229 E-score.

With GATAGGTA, the binding signal stood at 0.325 ± 0.00657 E-score.

On to AGACACCT, for which the binding signal was found to be 0.287 ± 0.0126 E-score.

As to ATCAGGAT, the binding signal was found to be 0.394 ± 0.00836 E-score.

For AGGTTTAT, the binding signal is 0.199 ± 0.0561 E-score.

With GGATACCA, the binding signal amounted to 0.426 ± 0.0353 E-score.

In the case of GCCTATAA, the binding signal stood at 0.161 ± 0.0675 E-score.

For CACGTATA, the binding signal turned out to be 0.304 ± 0.0586 E-score.

For the sequence ATCCCCAC, the binding signal turned out to be 0.347 ± 0.0302 E-score.

GTATTAAA: the binding signal was determined as 0.246 ± 0.142 E-score.

In the case of CCGTCTAC, the binding signal is 0.171 ± 0.0578 E-score.

For the sequence CTATCAGA, the binding signal stood at 0.271 ± 0.0216 E-score.

Consider CTCGTATC, for which the binding signal worked out at 0.367 ± 0.0253 E-score.

As to AGATATAA, the binding signal is 0.261 ± 0.0786 E-score.

Consider CGGGATCA, for which the binding signal stood at 0.417 ± 0.0124 E-score.

Take AGTATAGA: the binding signal came out at 0.195 ± 0.0499 E-score.

On to CTACACCC, for which the binding signal worked out at 0.263 ± 0.044 E-score.

In the case of CGGACACC, the binding signal amounted to 0.3658 ± 0.00136 E-score.

As to ATCGATCC, the binding signal amounted to 0.389 ± 0.0532 E-score.

On to TATCCTAA, for which the binding signal is 0.238 ± 0.0642 E-score.

As for GGAATACC, the binding signal amounted to 0.295 ± 0.024 E-score.

Consider ATACCTGA, for which the binding signal stood at 0.3668 ± 0.00206 E-score.

For the sequence ATCTTCTA, the binding signal was 0.227 ± 0.0812 E-score.

With TATACGGA, the binding signal was 0.28 ± 0.0266 E-score.

Turning to CCCTGAGC, the binding signal came to 0.178 ± 0.0455 E-score.

For ATCGGGTA, the binding signal came out at 0.337 ± 0.0486 E-score.

As for GATACGTA, the binding signal was 0.4288 ± 0.00319 E-score.

Consider ACAGATAT, for which the binding signal stood at 0.356 ± 0.0703 E-score.

GTATTTAA: the binding signal amounted to 0.172 ± 0.0151 E-score.

In the case of AGATTAAT, the binding signal stood at 0.2 ± 0.0731 E-score.

Turning to CAATACCG, the binding signal is 0.354 ± 0.0156 E-score.

For the sequence CTGAAACC, the binding signal came out at 0.155 ± 0.0131 E-score.

As for TACCCGGA, the binding signal amounted to 0.332 ± 0.00363 E-score.

Turning to ATGAGATA, the binding signal came to 0.262 ± 0.0851 E-score.

For the sequence AGGATCTG, the binding signal is 0.244 ± 0.0478 E-score.

For the sequence ATATATCA, the binding signal was determined as 0.4 ± 0.0452 E-score.

For the sequence ATCATTGA, the binding signal was 0.2801 ± 0.000297 E-score.

Turning to ATCCATCG, the binding signal came to 0.246 ± 0.0374 E-score.

In the case of ATACCGTC, the binding signal stood at 0.396 ± 0.0211 E-score.

As for ATACAACG, the binding signal is 0.152 ± 0.0326 E-score.

Regarding ATACTGCC, the binding signal was found to be 0.3133 ± 0.000361 E-score.

In the case of CGACACCG, the binding signal was found to be 0.427 ± 0.0217 E-score.

As for ATCCCGCG, the binding signal stood at 0.323 ± 0.0328 E-score.

Take CCGGTAAA: the binding signal is 0.157 ± 0.034 E-score.

For the sequence ATTGAATA, the binding signal was 0.196 ± 0.0188 E-score.

With CAGAACAA, the binding signal worked out at 0.176 ± 0.0355 E-score.

For AATACCCA, the binding signal was found to be 0.2902 ± 0.00209 E-score.

With AGTGACAC, the binding signal was 0.354 ± 0.0169 E-score.

Turning to ATACGTGG, the binding signal worked out at 0.272 ± 0.04 E-score.

Regarding TCGTATCA, the binding signal amounted to 0.45 ± 0.0228 E-score.

ATATATAA: the binding signal was determined as 0.298 ± 0.0548 E-score.

Consider GTGTCCCA, for which the binding signal was found to be 0.204 ± 0.0515 E-score.

For CCATATCC, the binding signal was 0.424 E-score.

For AACGATAC, the binding signal was 0.435 ± 0.0105 E-score.

For the sequence CAGGATAG, the binding signal worked out at 0.315 ± 0.00491 E-score.
